Experimental data as given in the supplement of paper PMC10981050.
“And” between values parts separate entries of the source, which are not always exact repeats. Identical values can stand only once. Counter-ions that a name gives are not always drawn.

Experiments:
Experiment in all cases: cell viability relative to vehicle control; higher = less cytotoxic
Conditions in all cases: 10 µM
[1] = tested on: K562
Method in brief: (§1)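 Mutant clones made by CRISPR editing and their isogenic wild-type counterparts, from four leukaemia lines, were exposed to a single 10 µM dose of each library compound for 48 h. The supernatant was then removed and CellTiter-Glo luminescence was read. Viability was reported as percent of the on-plate vehicle control.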

[2] = tested on: MARIMO
Method in brief: as §1

[3] = tested on: MOLM14
Method in brief: as §1

[4] = tested on: OCI-AML2
Method in brief: as §1

SMILES	cell viability ([1]; SRSF2 genotype: SRSF2 P95H/wt)	cell viability ([1]; SRSF2 genotype: SRSF2 wt/wt) [%]	cell viability ([2]; SRSF2 genotype: SRSF2 P95H/wt) [%]	cell viability ([2]; SRSF2 genotype: SRSF2 wt/wt) [%]	cell viability ([3]; SRSF2 genotype: SRSF2 P95H/wt) [%]	cell viability ([3]; SRSF2 genotype: SRSF2 wt/wt) [%]	cell viability ([4]; SRSF2 genotype: P95H/wt) [%]	cell viability ([4]; SRSF2 genotype: wt/wt) [%]
OC[C@H]1O[C@@](CO)(OC[C@@]2(OC[C@@]3(OC[C@@]4(O[C@H]5O[C@H](CO)[C@@H](O)[C@H](O)[C@H]5O)O[C@H](CO)[C@@H](O)[C@@H]4O)O[C@H](CO)[C@@H](O)[C@@H]3O)O[C@H](CO)[C@@H](O)[C@@H]2O)[C@@H](O)[C@@H]1O [1F-Fructofuranosylnystose]	110% and 109%	104	109	103	103	107	101	108
CCC/N=C1\S/C(=C\c2ccc(OC[C@H](O)CO)c(Cl)c2)C(=O)N1c1ccccc1C	89.5% and 93.7%	89.6	105	98.3	94.5	93.5	108	95.2
Nc1ccn([C@@H]2O[C@H](CO)[C@@H](O)C2(F)F)c(=O)n1 [Gemcitabine (Gemzar)]	89% and 104%	101	21.3	24.4	4.86	1.1	7.55	8.99
COc1ccc(-c2coc3cc(O)cc(O)c3c2=O)cc1 [Biochanin A (4-Methylgenistein)]	97.6% and 85.7%	85.2	79.3	90	96.5	91.3	82.5	79.5
CCOC(=O)C1=C(COCCN)NC(C)=C(C(=O)OC)[C@@H]1c1ccccc1Cl [Levamlodipine]	75.1% and 83.2%	77	72.9	75	50.3	52	30.2	39.7
Cc1c(CN2CCC(Nc3ncnc4sc(CC(F)(F)F)cc34)CC2)ccc2[nH]c(C#N)cc12	3.04% and 4.05%	17.5	42.9	41.7	4.02	3.33	0.4	9.25
CC12CCC(CC1=O)C2(C)C (stereo not drawn) [(+)-Camphor]	94.2% and 102%	101	96.2	99.9	99.3	99.8	103	92.2
CCOC(=O)CCC(=O)O[C@H]1[C@H](O[C@@H]2[C@@H](C)[C@H](O[C@H]3C[C@@](C)(OC)[C@@H](O)[C@H](C)O3)[C@@H](C)C(=O)O[C@H](CC)[C@@](C)(O)[C@H](O)[C@@H](C)C(=O)[C@H](C)C[C@@]2(C)O)O[C@H](C)C[C@@H]1N(C)C [Erythromycin Ethylsuccinate]	95.1% and 103%	108	102	101	106	102	117	98.3
CCCc1cc(C)[nH]c(=O)c1CNC(=O)c1cc(-c2ccc(N3CCN(C)CC3)nc2)nc2c1cnn2C(C)C	15.9% and 4.45%	20.9	85.6	47.7	55.9	78.5	0.4	0.41
CC(=O)O[C@H](CC(=O)O)C[N+](C)(C)C [O-Acetyl-L-carnitine hydrochloride]	112% and 110%	110	110	110	101	108	105	104
Cc1c(C)c2c(c(C)c1O)CCC(C)(CCCC(C)CCCC(C)CCCC(C)C)O2 (stereo unspecified) [Vitamin E]	96.5% and 100%	108	106	104	105	104	106	100
C[S+]([O-])c1ccc(-c2nc(-c3ccc(F)cc3)c(-c3ccncc3)[nH]2)cc1 (stereo unspecified)	96.3% and 94.8%	88.4	110	113	109	99.9	109	102
CC(=O)Oc1c(C)c(C)c2c(c1C)CCC(C)(CCC[C@H](C)CCC[C@H](C)CCCC(C)C)O2 (stereo partly specified) [Vitamin E Acetate]	105% and 103%	106	102	103	103	106	105	94.2
CC(C)CCCC(C)CCCC(C)CCCCC(C)CCCC(C)CCCC(C)C (stereo unspecified) [Squalane]	109% and 97%	108	105	106	103	108	103	100
CNCc1cc(-c2ccccc2F)n(S(=O)(=O)c2cccnc2)c1 [Vonoprazan Fumarate (TAK-438)]	94.5% and 98%	94.2	85.5	89.8	93	91.3	97.1	85.7
CCOc1ccc(Cc2cc([C@@H]3O[C@H](CO)[C@@H](O)[C@H](O)[C@H]3O)ccc2Cl)cc1 [Dapagliflozin]	93.8% and 97.1%	105	102	96.9	95.9	99.4	97.7	105
O=C(O)/C=C/c1ccc(O)c(O)c1 [Caffeic acid]	99.1% and 100%	94.3	94.2	105	97.7	101	76.2	92.7
O=C(c1ccccc1)c1ccc2n1CCC2C(=O)O (stereo unspecified) [Ketorolac]	102% and 98.1%	99.6	100	102	98.2	102	103	108
COc1cc(C(C)=O)ccc1O [Apocynin (Acetovanillone)]	103% and 104%	105	91.6	110	104	103	93	93.7

SMILES	cell viability ([1]; SRSF2 genotype: SRSF2 P95H/wt)	cell viability ([1]; SRSF2 genotype: SRSF2 wt/wt) [%]	cell viability ([2]; SRSF2 genotype: SRSF2 P95H/wt) [%]	cell viability ([2]; SRSF2 genotype: SRSF2 wt/wt) [%]	cell viability ([3]; SRSF2 genotype: SRSF2 P95H/wt) [%]	cell viability ([3]; SRSF2 genotype: SRSF2 wt/wt) [%]	cell viability ([4]; SRSF2 genotype: P95H/wt) [%]	cell viability ([4]; SRSF2 genotype: wt/wt) [%]
CCCN(CCc1cccs1)[C@H]1CCc2c(O)cccc2C1 [Rotigotine]	99.3% and 105%	104	89.7	105	93.8	101	107	92.3
C1=Cc2ccccc2Nc2ccccc21 [Iminostilbene]	101% and 95.4%	98.1	95.5	113	105	108	106	92.6
CCCCc1nc(Cl)c(CO)n1Cc1ccc(-c2ccccc2-c2nnn[nH]2)cc1 [Losartan potassium]	106% and 103%	104	103	114	104	104	102	106
Nc1nc(NCCc2ccc(O)cc2)nc2nc(-c3ccco3)nn12	92.4% and 100%	94.8	102	110	94.4	104	97	104
O=C(CCCCCCC(=O)Nc1ccccc1)NO [Vorinostat (SAHA, MK0683)]	1.62% and 17.9%	10.1	4.92	8.5	0.83	0.28	1.15	4.64
Cc1nc2ccc(NC(=O)Nc3ccnc4cccnc34)cc2o1	99.3% and 105%	98.3	96.4	89.9	104	107	88.2	96.4
C=C[C@H]1CN2CC[C@H]1C[C@H]2[C@H](O)c1ccnc2ccc(OC)cc12 [Quinine hydrochloride dihydrate]	90.8% and 92.7%	88	87.7	86.5	79.7	93.2	88.9	84.9
Cn1cc(-c2cnn3c(N)c(Br)c([C@@H]4CCCNC4)nc23)cn1	42.2% and 58.8%	25.3	50.4	61.6	12.8	7.07	9.84	11.1
O=C(Nc1cccc(Cl)c1)c1ccccn1	99.3% and 105%	97	98.5	109	112	114	96.2	97
CC(C)c1c(C(=O)Nc2ccccc2)c(-c2ccccc2)c(-c2ccc(F)cc2)n1CC[C@@H](O)C[C@@H](O)CC(=O)O [Atorvastatin calcium (Lipitor)]	67.2% and 88.5%	56.9	52	50.4	67.7	91.5	41.1	45.6
O=C(O)CCc1ccc(NCc2cccc(Oc3ccccc3)c2)cc1	94.2% and 89.7%	111	82.4	93.1	94.2	95.7	91	92.7
OC1CCC(Nc2ncc3nc(Nc4c(F)cc(F)cc4F)n([C@H]4CCOC4)c3n2)CC1 (stereo partly specified) [Tanzisertib(CC-930)]	101% and 111%	114	116	103	91.8	109	117	122
COc1cc2c(cc1OC)-c1cc3ccc4c(c3c[n+]1CC2)OCO4 [Epiberberine]	84.1% and 89.4%	85.8	98.2	98.2	94.8	86.9	86.4	89.3
O=S(=O)(O)Oc1ccc(C(c2ccc(OS(=O)(=O)O)cc2)c2ccccn2)cc1 [Sodium Picosulfate]	103% and 102%	108	106	112	103	104	104	101
O=C(O)C=CCCCCCCCO [Royal jelly acid]	103% and 104%	102	104	105	98.5	102	110	112
Clc1ccc(C(Cn2ccnc2)OCc2c(Cl)cccc2Cl)c(Cl)c1 (stereo unspecified) [Isoconazole nitrate (Travogen)]	73.3% and 76.4%	68.3	70.2	73.2	77.6	79.6	75.9	69.7
NC(=O)[C@@H]1CC[C@@H]2CN1C(=O)N2OS(=O)(=O)O [Avibactam sodium]	102% and 116%	112	110	106	108	111	102	101
CC(C)(C)NC(=O)[C@H]1CC[C@H]2[C@@H]3CC[C@H]4NC(=O)C=C[C@]4(C)[C@H]3CC[C@]12C [Finasteride]	103% and 99%	97.5	94.3	105	101	102	99.7	106
